The values below come from PubChem BioAssay (NCI).

Assay [1] can be described thus: NCI Yeast Anticancer Drug Screen. Data for the rad50 strain (AID 155).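 Also: 0% = growth of vehicle-only cultures of the same strain.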 Conditions: S. cerevisiae rad50 strain growth inhibition; at 50.0 µM; hits give high values. The method, boiled down:
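Compounds were tested on a yeast strain with an engineered DNA damage repair alteration; the reported value is growth inhibition normalised to vehicle treatment.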

A short description of assay [2]: NCI Yeast Anticancer Drug Screen. Data for the mec2-1 strain (AID 157). Conditions: S. cerevisiae mec2-1 strain, at 50.0 µM, hits give high values. The method in brief: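 Strain: mec2-1 (DNA repair/cell cycle alteration). Compound exposure, then growth measured; inhibition expressed relative to vehicle.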
A short description of assay [3]: NCI Yeast Anticancer Drug Screen. Data for the sgs1 mgt1 strain (AID 161).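 Also: 0% = growth of cultures given vehicle only.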 Conditions: S. cerevisiae sgs1 mgt1 strain, at 50.0 µM, hits give high values. The method in brief: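 Inhibition of yeast growth, normalised to vehicle-treated controls, is reported for a strain bearing genetic alterations in DNA damage repair.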
Assay [4] in a line: NCI Yeast Anticancer Drug Screen. Data for the cln2 rad14 strain (AID 165).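 Also: 0% = growth equal to vehicle treated cultures.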 The following applies: S. cerevisiae cln2 rad14 strain, at 50.0 µM, hits give high values. The method in brief:
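Compounds are applied to the cln2 rad14 yeast strain, and growth is then compared with that of vehicle-treated cultures to give inhibition.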

Assay [5] in a line: NCI Yeast Anticancer Drug Screen. Data for the mlh1 rad18 strain (AID 175). Conditions: S. cerevisiae mlh1 rad18 strain growth inhibition; at 50.0 µM; hits give high values. The method, boiled down: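 Read-out is yeast growth inhibition, calculated against vehicle-only controls. The compound was applied to a strain engineered with DNA damage repair alterations.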
Assay [6] can be described thus: NCI Yeast Anticancer Drug Screen. Data for the bub3 strain (AID 167). The following applies: S. cerevisiae bub3 mutant strain, at 50.0 µM, hits give high values. The method in brief: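 Growth of a checkpoint-deficient yeast mutant is measured after compound exposure. Values represent inhibition relative to vehicle.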

SMILES strings stand for the structures. Compounds without any hit were thinned out: in the full panel of roughly 79,000, 15% have a hit. Values without a mark were called inactive. Active and inactive are the calls of the source. Rule as the data show it: active = growth inhibition above about 70%; inactive = the rest.

Take `[N-]=[N+]=Nc1ccccc1C(=O)N1C(=O)c2ccccc2C(=O)N(C(=O)c2ccccc2N=[N+]=[N-])c2ccccc21`: the growth inhibition in assay [1] is 1.35%; in assay [2] it was 7.9%; in assay [3], 0.8%; in assay [4], 0.35%; in assay [5] it was -6.4%.
In the same order, the values of `C[n+]1c(-c2ccc(/C=N/NC(=O)c3cc(O)c(C(=O)N/N=C/c4ccc(-c5cn6ccccc6[n+]5C)cc4)cc3O)cc2)cn2ccccc21` are -31%, -13.5%, -15.7%, -39.5% and -10.5%.
For `OC(c1cc(-c2ccccc2)nc2c1ccc1ccccc12)C1CCCCN1` (centres undefined), the growth inhibition in assay [1] was 32.5%; in assay [2], 16.7%; in assay [3], -17.1%; in assay [4], 14%; in assay [5], 26.4%.
On the same counts, the results for `CC(C)(C)c1cc(Nc2c([N+](=O)[O-])cc([N+](=O)[O-])cc2[N+](=O)[O-])cc(C(C)(C)C)c1O` are -17.7%, 10.4%, 2.65%, 20.4% and 0.45%.
In the same order, the values of `O=c1[nH]c(=O)n(C2CC(O)C(CO)O2)cc1NN=NCCCc1ccccc1` (centres undefined) are -21.8%, -12.4%, -8.5%, 10.8% and -32.5%.
Turning to `CC(=O)C(C)CCOC1(C)OCCC1C` (centres undefined), the growth inhibition was -7.4% in assay [1]; 5.25% in assay [2]; -13.1% in assay [3]; -22.2% in assay [4]; -36.4% in assay [6]; 7% in assay [5].
For `CC(=O)OC1CC2CC1C1C=CCC21` (centres undefined), the growth inhibition in assay [1] was 10.3%; in assay [2], 3.75%; in assay [3], 19.8%; in assay [4], 11.3%; in assay [5] it was 0.65%.
As for `COc1ccc(/C=C2\N=C(c3ccccc3)N(Nc3nnc(NN4C(=O)/C(=C/c5ccc(OC)cc5)N=C4c4ccccc4)c4ccccc34)C2=O)cc1`, the growth inhibition is -9.4% in assay [1]; -10.3% in assay [2]; 1.65% in assay [3]; 8.7% in assay [4]; -21.4% in assay [6]; 4.35% in assay [5].
With `CN1CCN(CCCO)CC1`, the growth inhibition was -15.2% in assay [1]; 3.3% in assay [2]; -8.85% in assay [3]; -16.4% in assay [4]; -0.25% in assay [5].
In the same order, the values of `CC(=O)NC1CCC2CCCCC2C1` (centres undefined) are 15.7%, -3.15%, -8.75%, -61% and -17.9%.
On the same counts, the results for `CC(=O)OC1c2ccccc2Cc2ccccc21` are 21.5%, 26.3%, 4.1%, 16.6% and 13.1%.
On the same counts, the results for `N#CCCn1nc(SCc2ccccc2)c(=O)[nH]c1=O` are -2.6%, 0.3%, 7.65%, 6.3% and 7.85%.
Take `COc1ccc2c(c1OC)Oc1c(OC)ccc3c1C(C2)N(C)C[C@@H]3O` (some centres undefined): the growth inhibition in assay [1] is 10.1%; in assay [2], 3.25%; in assay [3], -7.6%; in assay [4], -0.6%; in assay [5] it was -5.5%.
For `COc1cc(C2c3cc4c(cc3OC3(OC)COC(=O)C23)OCO4)cc(OC)c1OC` (centres undefined), the growth inhibition is 0.4% in assay [1]; 13.4% in assay [2]; 4.9% in assay [3]; -13.9% in assay [4]; -21.4% in assay [5].
Regarding `CC(CN(C)C)Oc1ccc2c(c1)C(=O)C(C)C2` (centres undefined), the growth inhibition in assay [1] was -25.6%; in assay [2], -5.25%; in assay [3], 4.85%; in assay [4], -28.9%; in assay [6], 22.1%; in assay [5], -22.6%.
As for `OC1COCCC(O)(CNCc2ccccc2)C1O` (centres undefined), the growth inhibition is 7.4% in assay [1]; 16.6% in assay [2]; -3.95% in assay [3]; 8.15% in assay [4]; -9.1% in assay [5].
In the same order, the values of `CC(C)=CCC/C(C)=C/CNc1ncnc2c1ncn2C1OC(CO)C(O)C1O` (centres undefined) are -4.3%, 13.7%, 6.6%, -37% and 27.6%.
Consider `Clc1nnc(-c2ccccc2)s1`, for which the growth inhibition in assay [1] was 2.3%; in assay [2], 2.85%; in assay [3], 19.9%; in assay [4] it was 7.85%; in assay [5] it was 9.5%.
On to `COC(C)CCOC(=O)c1ccccc1` (centres undefined), for which the growth inhibition in assay [1] is -33%; in assay [2], -17.6%; in assay [3] it was -14.2%; in assay [4] it was -29.7%; in assay [5], -31.2%.
In the case of `COc1ccc(C(C2=C(O)CC(C)OC2=O)C2=C(O)CC(C)OC2=O)cc1` (centres undefined), the growth inhibition is -15.1% in assay [1]; -5.4% in assay [2]; -12.6% in assay [3]; -14.2% in assay [4]; -10% in assay [5].
In the same order, the values of `Cc1ccc(N=C2C(c3ccccc3)=C(SC3=C(c4ccccc4)C(=Nc4ccc(C)cc4)c4ccccc43)c3ccccc32)cc1` are 12.9%, 0.7%, 3.9%, 15.2% and -8.65%.
In the case of `COC(=O)C(C)NC(=O)C(C)NC(=O)c1cc(OC)c(OC)c(OC)c1` (centres undefined), the growth inhibition in assay [1] was 28.2%; in assay [2] it was 17.8%; in assay [3], 17.4%; in assay [4], 17.1%; in assay [5], 15.8%.
Regarding `CC(C)C1CCC2(CC1)CCN(CCCN(C)C)CC2`, the growth inhibition in assay [1] was -4.65%; in assay [2], 25.3%; in assay [3], 9.15%; in assay [4], -23.6%; in assay [5] it was -7.65%.
Regarding `CC[N+](C)(C)CC(O)(O)C(F)F`, the growth inhibition is -28.1% in assay [1]; -32.7% in assay [2]; -17.1% in assay [3]; 2.25% in assay [4]; -16.2% in assay [5].
On the same counts, the results for `O=C(c1ccc(CSc2ccc(Cl)cc2)o1)N1CCOCC1` are 23.9%, 12%, 45.5%, 24.2% and 26.6%.
Consider `COc1ccccc1Nc1nc(-c2ccc([N+](=O)[O-])o2)cs1`, for which the growth inhibition in assay [1] is 70.6% (active); in assay [2], 36.2%; in assay [3], 87.1% (active); in assay [4] it was 92.8% (active); in assay [5], 92.3% (active).
On the same counts, the results for `CCC(C)N=C1NS(=O)(=O)c2ccccc21` (centres undefined) are 9.5%, -3.3%, -2.4%, 33.2% and 7.85%.
For the molecule `COc1cc2c(cc1OC)C(CC(=O)NN=C(C)C)NCC2` (centres undefined), the growth inhibition in assay [1] is -20.6%; in assay [2], -19.6%; in assay [3], -10.2%; in assay [4], 3.1%; in assay [6] it was -16.8%; in assay [5] it was -34.2%.
Turning to `O=C(O)C1CC2C3CCC2C1C3=O` (centres undefined), the growth inhibition in assay [1] is -8.8%; in assay [2] it was -26.3%; in assay [3], 23.1%; in assay [4], 4.4%; in assay [5] it was -34.7%.
On the same counts, the results for `C=C1C(=O)OC2CC3(CO3)C3C(O)C(O)CC3(C)CC12` (centres undefined) are 2.4%, 2.45%, -14.2%, -13.6% and -70.7%.
As to `CCOC(=O)[C@H]1Nc2ccc(Cl)cc2[C@H]2OCC[C@@H]12`, the growth inhibition was 5.5% in assay [1]; -10.9% in assay [2]; -2.4% in assay [3]; 23.8% in assay [4]; -0.7% in assay [5].
As to `CC12NN=NC1C(=O)NC2=O` (centres undefined), the growth inhibition in assay [1] was 0.85%; in assay [2], -0.75%; in assay [3] it was 20.6%; in assay [4] it was 12%; in assay [5] it was -5.05%.
On the same counts, the results for `O=C(N/N=C\c1ccc([N+](=O)[O-])cc1)Nc1cccc2ccccc12` are -49%, 13.3%, -42.4%, -14.4% and -41.8%.
On the same counts, the results for `CNc1c(F)cc(C(=O)O)cc1F` are -8.35%, 4.5%, -0.25%, -16.4% and 2.15%.
In the same order, the values of `COC(=O)c1sc(C(=O)OC)c2c1CS(=O)C2` are -10.3%, 2.1%, 10.1%, 30% and 42.2%.
With `CCC/C(CC)=N\Nc1ccc([N+](=O)[O-])cc1[N+](=O)[O-]`, the growth inhibition in assay [1] is -6.9%; in assay [2], 9.4%; in assay [3] it was -2.35%; in assay [4], 30.9%; in assay [5], -4.1%.
On the same counts, the results for `CC(=O)NCC(C)(C)C` are 2.15%, 10.8%, -12.7%, -16.2% and -12.8%.
Take `O=C(Nc1ccc(Cl)cc1Cl)C(=O)C(C(=O)c1ccc2ccccc2c1)C1OC(=O)c2ccccc21` (centres undefined): the growth inhibition was 13.4% in assay [1]; 21.6% in assay [2]; 2.7% in assay [3]; 15.9% in assay [4]; -6.45% in assay [5].
On the same counts, the results for `Cc1ccc(S(=O)(=O)N/N=C/C(C)(C)C)cc1` are 17.4%, -3.25%, 8.95%, -19% and 16.6%.
For the molecule `c1ccc(CC2(Cc3ccccc3)SCCS2)cc1`, the growth inhibition in assay [1] is -11.7%; in assay [2], 8.45%; in assay [3] it was 6.55%; in assay [6] it was -0.6%; in assay [5] it was -6.05%.
As to `CC(C)=CCC/C(C)=C/c1cc(C(=O)O)c2c(ccc3ccccc32)n1`, the growth inhibition was 9.6% in assay [1]; 10.5% in assay [2]; 6.7% in assay [3]; 11.3% in assay [4]; 14.3% in assay [5].
`CCOC(=O)c1sc(SC)nc1NC(=O)c1ccc(Cl)cc1`: the growth inhibition was -26.6% in assay [1]; 19.8% in assay [2]; -49.6% in assay [3]; -2.55% in assay [6]; -24.7% in assay [5].
In the same order, the values of `CCN(CC)C(C)(C)C(=O)/C=C/c1ccc(OC)cc1` are -11.6%, -15.2%, -33.3%, 9.65% and -18.4%.
On the same counts, the results for `Cc1cccc(C=NC23CC4CC(CC(C4)C2)C3)c1` are -30.4%, -40.5%, -40.5%, -44.9% and -43.3%.
In the same order, the values of `C/C=C/C(=O)Nc1cc(Cl)ccc1C` are -1.25%, -8.1%, -4.95%, 9.4% and 5.55%.
